# Measured values reported in PubChem BioAssay.
# Values without a mark were called inactive. No rule for the calls is given here.
# Tested on: Aerobactin synthetase IucA (Klebsiella pneumoniae hvKP1)
# Test: Biochemical IucA enzyme inhibition primary screen of the Spectrum library (AID 1346200);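 also: 100% = wells without compound and 0% = wells lacking enzyme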
# Details: malachite green pyrophosphate, A620, at 8 µM, stronger effect = lower value
row,Compound,activity remaining [%]
1,CC(C)=CCc1c2c(c3occ(-c4ccc(O)c(O)c4)c(=O)c3c1O)C=CC(C)(C)O2,120
2,COc1cccc(/C=C/C(=O)O)c1C(C)C,122
3,NC(=O)c1ccc[n+]([C@@H]2O[C@H](COP(=O)([O-])OP(=O)(O)OC[C@H]3O[C@@H](n4cnc5c(N)ncnc54)[C@H](OP(=O)(O)O)[C@@H]3O)[C@@H](O)[C@H]2O)c1,101
4,CCCCCC(=O)Cc1cc(O)cc(O)c1C(=O)Oc1cc(CC(=O)CCCCC)c(C(=O)O)c(OC)c1,106
5,CC(=O)O[C@@H]1CC[C@@]2(C)C(C[C@@H](OC(C)=O)[C@@]3(C)C4=CC(=O)O[C@@H](c5ccoc5)[C@]4(C)CCC23)C1(C)C (stereo not given in full),121
6,N[C@@H]1[C@@H](O[C@@H]2O[C@H](C(=O)O)[C@@H](O)[C@H](O)[C@H]2O)[C@@H](O)[C@@H](CO)O[C@@H]1O,100
7,Cc1noc(NS(=O)(=O)c2ccc(N)cc2)c1C,117
8,COC(=O)C1=CO[C@@H](C)[C@@H]2CN3CC[C@]4(C(=O)Nc5ccccc54)C3CC12 (stereo not given in full),121
9,CC(=O)NCCCS(=O)(=O)O,103
10,O=c1[nH]c(=O)n(C2C[C@@H](O)[C@@H](CO)O2)cc1F (stereo not given in full),120
11,Cc1cc2cc3c(C)cc(=O)oc3c(C)c2o1,117
12,CC12CCC3C(=CCc4cc(O)ccc43)C1CCC2=O (stereo not given),108
13,Nc1nccs1,89.3
14,NC(N)=NCCC[C@@H](NC(=O)[C@@H](N)Cc1ccc(O)cc1)C(=O)O,110
15,C=C1C(=O)O[C@@H]2C[C@@]3(C)CCC[C@H](C)C3=C[C@H]12,97.8
16,C[C@H](CCC(=O)O)[C@H]1CCC2C3C(CC[C@@]21C)[C@@]1(C)CC[C@@H](O)C[C@H]1C[C@@H]3O (stereo not given in full),105
17,CC(=O)O[C@]1(C(C)=O)CCC2C3C[C@H](C)C4=CC(=O)CC[C@]4(C)C3CC[C@@]21C (stereo not given in full),95.7
18,COc1c(C)c2c(c(O)c1C/C=C(\C)CCC(=O)O)C(=O)OC2,98.9
19,CC[C@H]1OC(=O)[C@H](C)[C@@H](O[C@H]2C[C@@](C)(OC)[C@@H](O)[C@H](C)O2)[C@H](C)[C@@H](O[C@@H]2O[C@H](C)C[C@H](N(C)C)[C@H]2O)[C@](C)(O)C[C@@H](C)C(=O)[C@H](C)[C@@H](O)[C@]1(C)O,117
20,COc1cc(-c2coc3cc(OCc4ccccc4)c(OC)c(O)c3c2=O)cc(O)c1OC,122
21,CC1(C)O[C@@H]2CC3C4C[C@H](F)C5=CC(=O)C=CC5(C)C4C(O)CC3(C)[C@]2(C(=O)CO)O1 (stereo not given in full),111
22,NS(=O)(=O)c1cc(C2(O)NC(=O)c3ccccc32)ccc1Cl (stereo not given),117
23,CC[C@H](/C=C/C(C)C1CCC2C3CCC4=CC(=O)CC[C@]4(C)C3CC[C@]12C)C(C)C (stereo not given in full),101
24,CCCCCC1C(=O)CCC1CC(=O)OC (stereo not given),118
25,CN1C2CCC1CC(OC(=O)C(CO)c1ccccc1)C2 (stereo not given),108
